High-throughput results (PubChem BioAssay)
Insulin prom inh: TRM-6 insulin promoter activity inhibition | AID 1273 | 130,000 tested, 0.9% active | inhibition, % at 2 µM | TRM-6 cells (human fetal islet line), insulin promoter-eGFP reporter, imaging; reporter expression induced with tamoxifen;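 active = inhibition above the mean plus 3 SD, with well images judged a real hit on visual review, cut at about 60% in these data, passing the limit was not always enough; inconclusive = inhibition over the cutoff but images rejected on review; inactive = inhibition not above the cutoff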
Autophagy mod: autophagy modulation, high-content screen | MEF GFP-LC3 puncta imaging; test concentration mostly 10 µM | calls only at 10 µM (by protocol) | 190,000 tested, 0.98% active | AID 463193;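 active = percentage of spot-positive cells more than 3 SD above its plate mean, without a fluorescence outlier flag or 80% toxicity; inconclusive = no clear call, values can overlap the other calls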
WT yeast gro inh: growth inhibition of WT yeast, mitochondrial fusion screen. inhibition, % at 10 µM. AID 1362. mitochondrial fusion phenotypic screen, WT strain. 190,000 tested, 2.1% active; in the data active = inhibition above about 58%; tested in S. cerevisiae
Insulin prom up: MIN6 insulin promoter up-regulation; 190,000 tested, 0.3% active; z-score at 5 µM; MIN6 insulin promoter-GFP reporter, high-content imaging; hits give high values; AID 1625;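 active = z-score above 3 at 5 µM with at least 500 cells counted in the well; inconclusive = wells under 500 cells, flagged as cytotoxic or low count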
Lmaj promast: reduces viability of Leishmania major promastigotes. resazurin fluorescence viability. inhibition, % at 10 µM. 200,000 tested, 9% active. AID 1063; in the data active = inhibition above about 50%;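 also: promastigotes grown with compound for 44 hours at 28 °C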
Numbers stand for hits. Most compounds without a hit are left out; they make up all but 11% or so of the library.

Cn1c(O)c(C=NCCN2CCN(C(=O)Nc3ccccc3)CC2)c(=O)n(C)c1=O was read as Insulin prom up inactive.
`COc1cc2c(cc1O)C[C@H]1NCCc3cc4c(c-2c31)OCO4` gave Insulin prom inh inactive, Autophagy mod inactive, WT yeast gro inh inactive, Insulin prom up inactive and Lmaj promast 98.9.
For Cc1ccc(CN2C3CCCC2CC(NC(=O)Nc2cccc(F)c2)C3)cc1 (stereo not given) the results were Autophagy mod active, WT yeast gro inh inactive, Insulin prom up inactive and Lmaj promast 96.1.
CN1C(=O)N(C)C(=O)C2(Cc3c(nc4ccccn4c3=O)N3CCC(Cc4ccccc4)CC32)C1=O (stereo not given) was read as Insulin prom up inactive.
`Nc1ccccc1C(=O)OCC(=O)Nc1ccc(Br)cc1F` gave Autophagy mod inactive, WT yeast gro inh inactive, Insulin prom up inactive and Lmaj promast inactive.
For CCOc1ccc(-c2cc(C)[n+](CCO)c(-c3ccc(OCC)cc3)c2)cc1 the results were Insulin prom inh inactive, Autophagy mod inactive, WT yeast gro inh inactive, Insulin prom up inconclusive and Lmaj promast 99.1.
Screening CCOC(=O)c1c(-n2c(C)cc(C=C3C(=O)NC(=S)NC3=O)c2C)sc2c1CCCC2 returned Insulin prom inh inactive, Autophagy mod inactive, WT yeast gro inh 77.6, Insulin prom up inactive and Lmaj promast 100.2.
O=c1c2ccccc2nc(/C=C/c2ccc3c(c2)OCO3)n1-c1cccc(O)c1 was read as Insulin prom inh inactive, Autophagy mod inactive, WT yeast gro inh inactive and Lmaj promast inactive.
Screening CC1=C(C(=O)N2CCC3(CC2)OCCO3)C2(CCC(C)CC2)OC1=O (stereo not given) returned Insulin prom inh 72.8, Autophagy mod inactive, WT yeast gro inh inactive, Insulin prom up inactive and Lmaj promast inactive.
For Cc1ccc(/C=C2\C(=O)NC(=S)N(c3ccc(F)cc3)C2=O)s1 the results were Insulin prom inh inactive, Autophagy mod inactive, WT yeast gro inh inactive and Lmaj promast 100.4.
COc1ccc(-n2c(SC)nc3ccccc3c2=O)cc1 was read as Insulin prom inh inactive, Autophagy mod inactive, WT yeast gro inh inactive, Insulin prom up inactive and Lmaj promast inactive.
For Cc1c(C(=O)N2CCC3(CC2)OCCO3)oc2ccccc12 the results were Insulin prom inh inactive, Autophagy mod inactive, WT yeast gro inh inactive, Insulin prom up inactive and Lmaj promast inactive.
Screening CCOC(=O)c1c(C)n(Cc2ccccc2)c2ccc(OCC(O)Cn3nc(C)nc3C)cc12 (stereo not given) returned Autophagy mod inactive, WT yeast gro inh inactive, Insulin prom up inactive and Lmaj promast inactive.
Cc1ccc(N2C(=O)NC(=O)/C(=C\c3cc(C)n(-c4sc5c(c4C#N)CCCC5)c3C)C2=O)cc1 was read as Autophagy mod inactive, WT yeast gro inh inactive, Insulin prom up inactive and Lmaj promast inactive.
CCN(c1ccc(C(O)(C(=O)OC)C(F)(F)F)cc1)S(=O)(=O)c1ccccc1 (stereo not given) was read as Insulin prom inh inactive, Autophagy mod inactive, WT yeast gro inh inactive, Insulin prom up inactive and Lmaj promast 98.8.
Screening CCOC(=O)c1cc(C)n(CCc2cnc[nH]2)c1C returned Autophagy mod inactive, WT yeast gro inh inactive, Insulin prom up inactive and Lmaj promast inactive.
Cc1cc(OC(=O)N(C)C)nc(SCc2c(Cl)cccc2Cl)n1 was read as Insulin prom up inactive.
`CCCCn1c(=O)c(C(=O)Nc2cnccn2)c(O)c2ccccc21` gave Insulin prom inh inactive, Autophagy mod inactive, WT yeast gro inh inactive, Insulin prom up inactive and Lmaj promast 51.9.
Screening O=c1[nH]c(=S)n(CCC2=CCCCC2)c(O)c1C=NC1CCN(Cc2ccccc2)CC1 returned Insulin prom inh inactive, Autophagy mod inactive, WT yeast gro inh 78.1, Insulin prom up inactive and Lmaj promast inactive.
`Nc1c(C(=O)NCc2ccco2)c2nc3ccccc3nc2n1Cc1ccc(F)cc1` gave Insulin prom inh inactive, Autophagy mod inactive, WT yeast gro inh inactive, Insulin prom up inactive and Lmaj promast 58.6.
Screening Cc1cccn2c(=O)c3c(nc12)N1CCC(Cc2ccccc2)CC1C1(C3)C(=O)N(C)C(=O)N(C)C1=O (stereo not given) returned Insulin prom inh inactive, Autophagy mod inactive, WT yeast gro inh inactive, Insulin prom up inactive and Lmaj promast 58.6.
Screening C=C(C=O)CC1CC(O)[C@]2(C)OC3CC4OC5C[C@]6(C)O[C@]7(C)CCC8OC9C[C@]%10(C)OC%11C(C)=CC(=O)OC%11CC%10OC9C[C@@H](C)C8OC7CC6O[C@]5(C)CC5OC5C4OC3CC2O1 (stereo not given in full) returned Autophagy mod inconclusive, WT yeast gro inh 81.9, Insulin prom up inconclusive and Lmaj promast 100.5.
Screening O=C(c1cccc2ccccc12)C1CCCN(Cc2ccon2)C1 (stereo not given) returned Insulin prom up inactive.
Screening COc1cc2c(cc1OC)-c1c(OC)c(OC)cc3c1C(C2)N(C)CC3 (stereo not given) returned Insulin prom inh inactive, Autophagy mod inactive, WT yeast gro inh inactive, Insulin prom up inactive and Lmaj promast inactive.
CCC(C#N)(CC)P(=S)(c1ccccc1)c1ccccc1 was read as Insulin prom inh inactive, Autophagy mod inactive, WT yeast gro inh inactive, Insulin prom up inactive and Lmaj promast 99.6.
For CCCCOP(=O)(OCCCC)/C(C#N)=C(/C)O the results were Insulin prom inh inactive, Autophagy mod inactive, WT yeast gro inh inactive, Insulin prom up inactive and Lmaj promast inactive.
CC(C)CCn1c(=O)c(C(=O)Nc2ccccc2S(N)(=O)=O)c(O)c2ccccc21 was read as Insulin prom inh inactive, Autophagy mod inactive, WT yeast gro inh inactive, Insulin prom up inactive and Lmaj promast 99.7.
N=c1c2c(n(Cc3ccc(Cl)cc3Cl)c3c1CCC3)CCCC2 was read as Autophagy mod inactive, WT yeast gro inh 70.5, Insulin prom up inconclusive and Lmaj promast 100.2.
Cc1ccccc1NC1=NCC(C)S1 (stereo not given) was read as Autophagy mod inactive, WT yeast gro inh inactive, Insulin prom up inconclusive and Lmaj promast inactive.
Cc1c(NC(NC(=O)CF)C(Cl)(Cl)Cl)c(=O)n(-c2ccccc2)n1C (stereo not given) was read as Autophagy mod inactive, WT yeast gro inh inactive, Insulin prom up inactive and Lmaj promast inactive.
CCOC(=O)c1c(C)n(Cc2ccccc2)c2ccc(OCC(O)Cn3nc(C)cc3C)cc12 (stereo not given) was read as Insulin prom inh inactive, Autophagy mod inactive, WT yeast gro inh 66.1, Insulin prom up inconclusive and Lmaj promast inactive.
For CCOC(=O)C(C)Oc1cc(C)cc2oc(=O)c3c(c12)CCCC3 (stereo not given) the results were Insulin prom inh inactive, Autophagy mod inactive, WT yeast gro inh inactive, Insulin prom up inactive and Lmaj promast inactive.
For Oc1c(Br)cc(Br)cc1CN1CCN(Cc2ccccc2)CC1 the results were Insulin prom inh inactive, Autophagy mod inactive, WT yeast gro inh inactive, Insulin prom up inactive and Lmaj promast 73.5.
